# Screens as filed in PubChem.
# TGFb inhibitor = blocks TGF-b signaling; AID 588855; actives 1.2% (n = 410,000); Potency, µM (series often up to 46.1 µM), most hits filed as inhibitors; HepG2 CAGA-GFP TGF-b/SMAD3 reporter, GFP fluorescence, 18 h; TGF-beta stimulated, 500 pg/mL final; note: nearly all actives have a fitted effect of over 65% in size
#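 Per well, imaged GFP fluorescence of HEPG2 CAGA-GFP cells gives the signal; cells get compound, then TGF-beta (500 pg/mL final), 18 h at 37 degrees C; %Activity versus -TGF-beta and +DMSO controls.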
# Apoferritin bind = candidate novel general anesthetic via apoferritin binding. apoferritin/1-aminoanthracene competitive binding, fluorescence. Potency, µM (series often up to 77.5 µM), hits mostly inhibitors. actives 0.074% (n = 350,000). AID 485281; note: nearly all actives have a fitted effect of over 20% in size
# Target sequence (P02791 2-175 limits assumed): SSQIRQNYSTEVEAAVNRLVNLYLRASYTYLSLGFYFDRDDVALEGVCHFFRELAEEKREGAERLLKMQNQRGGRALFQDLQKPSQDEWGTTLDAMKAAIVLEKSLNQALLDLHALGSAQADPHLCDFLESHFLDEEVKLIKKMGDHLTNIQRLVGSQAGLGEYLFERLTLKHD
#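 Horse-spleen apoferritin (10 uM) in 50% saturated 1-aminoanthracene in PBS was incubated 10 min at room temperature with compound. Fluorescence (ex 380, em 535 nm) was normalized to free and bound 1-AMA, with concentration-response fitted by a four-parameter Hill equation.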
# HepG2 tox = HepG2 cytotoxicity, counter-screen for TGF-b inhibitors; HepG2 CAGA-GFP viability, ATP luminescence, 18 h; Potency, µM (series often up to 46.1 µM), hits mostly cytotoxic; actives 0.76% (n = 410,000); AID 588856
#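 CellTiter-Glo luminescence gave cytotoxicity after 18 hours at 37 degrees C. The cells were HepG2 CAGA-GFP in 1% FBS DMEM, stimulated with 500 pg/mL TGF-beta after compound addition. %Activity was normalised to no-cell wells (complete cell-killing) and DMSO (no toxicity), and curves were fitted and classified.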
# ATXN2 expr inh = reduces ATXN2 reporter expression in HEK-293 cells. HEK-293 ATXN2-luciferase reporter, luminescence, 24 h. Potency, µM (titrated, usually from 57 µM), actives largely listed as inhibitors. actives 0.72% (n = 360,000); note: nearly all actives have a fitted effect of over 55% in size
#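 ATXN2-luciferase reporter cells (luciferase flanked by upstream and downstream ATXN2 gene portions) were treated 24 h at 37 °C with compounds at up to 57 uM. SteadyGlo luminescence gave expression; GF-AFC fluorescence gave viability.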
# ATXN viability = cell viability loss in ATXN counter-screen; S2 cells (HEK-293 line with an ATXN2-luciferase reporter) viability, CellTiter-Fluor protease fluorescence, 24 h; Potency, µM (highest dose often 56.7 µM), most hits filed as cytotoxic; actives 0.49% (n = 400,000); note: nearly all actives have a fitted effect of over 40% in size
# A number is an active result; - = inactive; ? = inconclusive; . = not tested or not shown; ! = repeats disagree; [ ] = another dose, or the depositor's remark. In the library only some 2.4% were active in any assay of this set; here they are far more common. Calls come from the whole dose curve; as a rule, active = well fitted curve in the direction sought with a large enough effect; inconclusive = small, poorly fitted or top-dose-only effect, or another doubt; inactive = no such curve, though single readings can be large; an effect the other way counts as inactive or inconclusive.
SMILES,TGFb inhibitor,Apoferritin bind,HepG2 tox,ATXN2 expr inh,ATXN viability
Cc1ccc(-c2nn3c(C)nnc3s2)cc1NC(=O)c1ccc(-c2cccc(Cl)c2)o1,?,-,-,?,?
CC(C)c1c(C(=O)NCC2(N3CCCCC3)CCCC2)cnn1-c1nccc(-c2ccco2)n1,.,.,.,.,-
C=C(CN(C)C)C(=O)c1ccc(OC2OC(COC(C)=O)C(OC(C)=O)C(OC(C)=O)C2OC(C)=O)cc1 (stereo not given),?,.,-,?,9.5µM
O=C(CP(=O)(c1ccccc1)c1ccccc1)N/N=C/c1cc(Br)cc(Br)c1O,-,-,-,10µM,-
C#CCN(C[C@@H]1[C@@H](OC(=O)NCc2ccco2)[C@@H](OC(=O)NCc2ccco2)Cn2c(=O)ccc(=O)n21)S(=O)(=O)c1ccc(C)cc1,?,.,-,14µM,25µM
Cc1cc2ncc(-c3ccccc3)nc2cc1C,-,-,-,.,-
COc1cc(OC)c(OC)cc1CN1CCCC(n2cc(C(=O)N3CCCCC3)nn2)C1 (stereo not given),.,.,.,.,-
OC(C[n+]1c(Cl)ccc2ccccc21)c1ccccc1 (stereo not given),-,.,-,.,.
Cc1ccc(CNc2ccc(-c3nc(-c4ccco4)no3)cc2[N+](=O)[O-])cc1,-,-,-,-,-
Cc1ccc(OCCn2c(CNc3cccc(C)c3)nc3ccccc32)cc1,13µM,-,-,-,-
O=S(=O)(c1ccc(F)cc1)c1snnc1-c1ccccc1,?,-,-,14µM,?
C#CCN(C[C@@H]1[C@@H](OC(=O)NCc2ccc(OC)c(OC)c2)[C@@H](OC(=O)NCc2ccc(OC)c(OC)c2)Cn2c(=O)ccc(=O)n21)S(=O)(=O)c1ccc(C)cc1,?,.,-,?,20µM
Nc1cc(=O)[nH]c(SC/C=C/c2ccccc2)n1,-,-,-,-,-
Cc1cccc(/C=C2/Sc3ccc(C(=O)NCCN4CCCC4)cc3NC2=O)c1,?,-,-,.,?
COc1cccc(C(=O)Nc2nc(SCc3ccc(Cl)cc3)n[nH]2)c1,-,-,16µM,-,-
COc1cc(CNCc2cc3cc(C)ccc3nc2-c2ccc(F)cc2)cc(OC)c1OC,.,.,.,.,-
O=C(C=Cc1ccccc1)c1c[nH]c2ccccc2c1=O,?,.,-,?,?
Cc1ccc(S(=O)(=O)n2cc(-c3ccccc3)c(N)n2)cc1,-,-,-,-,-
O=C(CN1CCCN(S(=O)(=O)c2ccc(Br)cc2)CC1)Nc1cccc(C(F)(F)F)c1,7.94µM,-,-,?,?
C=C[C@@H]1c2c(F)cccc2N(S(=O)(=O)c2ccc(C)cc2)[C@H](c2ccc(OC(C)=O)cc2)C1(C#N)C#N,?,.,-,?,32µM
FC(F)(F)c1cc(CCN2C(=S)NC[C@@H]2CC2CCCCC2)cc(C(F)(F)F)c1,14µM,-,-,?,20µM
CCOc1cc(C=C(C(=O)OC)C(=O)OC)ccc1OCc1ccc([N+](=O)[O-])cc1,13µM,?,-,32µM,?
O=C(Nc1ccccc1)c1ccc(Br)c(S(=O)(=O)N2CCCCC2)c1,6.3µM,-,-,.,.
OC1c2cc(Br)ccc2N=C2CCCCCN21 (stereo not given),-,.,-,-,-
O=C(CN1C2=NCCN2c2ccccc21)c1ccc(Br)cc1,?,-,-,-,-
SMILES,TGFb inhibitor,Apoferritin bind,HepG2 tox,ATXN2 expr inh,ATXN viability
OC(CNCCNc1ncccc1C(F)(F)F)Cn1ccc2ccccc21 (stereo not given),?,-,16µM,.,-
O=C(/C=C/c1ccccc1)NC(NC(=S)Nc1ccc(Cl)cc1)C(Cl)(Cl)Cl (stereo not given),?,?,-,?,-
CCc1ccccc1NC(=S)Nn1cnnc1,.,-,.,.,.
COc1cc(C2CC(=O)c3c([nH]c(C(=O)OC4CCCC4)c3C)C2)cc(OC)c1OC (stereo not given),?,-,-,-,32µM
COCc1c(C(=O)N2CCN(c3ccccc3O)CC2)cnn1-c1nccc(-c2cccs2)n1,.,.,.,.,-
CNC(=O)Nc1ccc(-c2nc(N3CC4CCC(C3)O4)c3cnn(C4CCC5(CC4)OCCO5)c3n2)cc1,.,.,.,-,.
Cc1cc(C(=O)N/N=C/c2ccc3c(c2)OCO3)c(C)o1,-,-,-,-,-
